Experimental data published in PubChem BioAssay AID1159580 (chemical genetic matrix, 2015).
Values joined by “and” are separate entries in the source; they are usually repeats but may differ in a detail not shown here. Identical values can stand only once. About 2,000 (36%) of roughly 5,500 compounds were called active. Not shown: some 18% with an inconclusive outcome. No stated cut-off is given here; in the data, active means normalized growth mostly below about 0.91 (no sharp cut-off); inconclusive means no clear call, values can overlap the other calls; inactive means mostly above about 0.92. Some of the results follow.

Assay: chemical genetic growth profiling, strain panel (AID 1159580);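 further: tested at 20 µM; growth read once vehicle control cultures reached saturation at 30 °C; 1 = growth at the plate median or of vehicle wells; lower values mean less growth of the strain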
Settings: S. cerevisiae deletion strains, growth OD

Measured: normalized growth

COP(=S)(OC)Oc1ccc([N+](=O)[O-])cc1
inactive: locus YAL013W, strain DEP1, active compounds read low 1.03 | locus YAL021C, strain ccr4, active compounds read low 1.01 | locus YAL026C, strain drs2, active compounds read low 0.995 | locus YAL030W, strain snc1, active compounds read low 1 | locus YBL061C, strain skt5, active compounds read low 1 | locus YBR009C, strain hhf1, active compounds read low 0.995 | locus YBR021W, strain FUR4, active compounds read low 1.01 | locus YBR023C, strain chs3, active compounds read low 0.994 | locus YBR171W, strain sec66, active compounds read low 0.994 | locus YBR229C, strain ROT2, active compounds read low 0.96 | locus YBR231C, strain swc5, active compounds read low 0.988 | locus YBR279W, strain paf1, active compounds read low 1 | locus YCL011C, strain gbp2, active compounds read low 0.992 | locus YCL016C, strain dcc1, active compounds read low 0.99 | locus YCL029C, strain bik1, active compounds read low 0.975 | locus YCL061C, strain MRC1, active compounds read low 0.991 | locus YCL069W, strain vba3, active compounds read low 0.996 | locus YCR088W, strain abp1, active compounds read low 0.99 | locus YDL005C, strain med2, active compounds read low 0.991 | locus YDL035C, strain GPR1, active compounds read low 0.988 | locus YDL040C, strain nat1, active compounds read low 0.993 | locus YDL074C, strain BRE1, active compounds read low 0.949 | locus YDL101C, strain DUN1, active compounds read low 0.973 | locus YDL134C, strain PPH21, active compounds read low 0.988 | locus YDL185W, strain tfp1, active compounds read low 0.958 | locus YDL192W, strain arf1, active compounds read low 0.972 | locus YDR001C, strain nth1, active compounds read low 1 | locus YDR069C, strain doa4, active compounds read low 0.956 | locus YDR101C, strain arx1, active compounds read low 0.984 | locus YDR137W, strain rgp1, active compounds read low 0.885 | locus YDR150W, strain NUM1, active compounds read low 0.975 | locus YDR159W, strain sac3, active compounds read low 0.981 | locus YDR162C, strain NBP2, active compounds read low 0.978 | locus YDR195W, strain ref2 1 | locus YDR297W, strain sur2, active compounds read low 0.996 | locus YDR318W, strain mcm21, active compounds read low 0.98 | locus YDR334W, strain swr1, active compounds read low 0.998 | locus YDR335W, strain msn5, active compounds read low 1.01 | locus YDR388W, active compounds read low 0.983 | locus YDR392W, strain spt3, active compounds read low 0.922 | locus YDR502C, strain sam2, active compounds read low 0.971 | locus YEL003W, strain gim4, active compounds read low 0.996 | locus YEL037C, strain rad23, active compounds read low 0.999 | locus YEL061C, strain CIN8 (second series), active compounds read low 1 | locus YEL061C, strain CIN8, active compounds read low 0.976 | locus YER015W, strain faa2, active compounds read low 0.996 | locus YER016W, strain bim1, active compounds read low 0.997 | locus YER110C, active compounds read low 0.963 | locus YER111C, strain swi4, active compounds read low 1 | locus YER155C, strain BEM2 (second series), active compounds read low 0.94 | locus YER155C, strain BEM2, active compounds read low 1.01 | locus YER167W, strain BCK2, active compounds read low 0.979 | locus YFR010W, strain ubp6, active compounds read low 0.999 | locus YGL078C, strain dbp3, active compounds read low 0.985 | locus YGL086W, strain mad1, active compounds read low 0.994 | locus YGL167C, strain pmr1, active compounds read low 0.992 | locus YGL173C, strain kem1, active compounds read low 0.99 | locus YGL227W, strain vid30, active compounds read low 0.993 | locus YGL240W, strain doc1, active compounds read low 0.987 | locus YGL248W, strain PDE1, active compounds read low 0.966 | locus YGL253W, strain hxk2, active compounds read low 0.999 | locus YGR078C, strain PAC10, active compounds read low 0.989 | locus YGR135W, strain pre9, active compounds read low 0.976 | locus YGR229C, strain SMI1, active compounds read low 0.99 | locus YGR252W, strain gcn5, active compounds read low 0.968 | locus YHR013C, strain ard1, active compounds read low 1.02 | locus YHR027C, strain rpn1, active compounds read low 0.987 | locus YHR030C, strain SLT2, active compounds read low 0.998 and 0.993 | locus YHR079C, strain IRE1 (second series), active compounds read low 0.984 | locus YHR079C, strain IRE1, active compounds read low 0.988 | locus YHR094C, strain hxt1, active compounds read low 0.987 | locus YHR129C, strain ARP1, active compounds read low 0.978 | locus YHR142W, strain chs7, active compounds read low 0.965 | locus YHR200W, strain rpn10, active compounds read low 0.987 | locus YIL066C, strain RNR3, active compounds read low 0.967 | locus YIL073C, strain SPO22, active compounds read low 0.993 | locus YIL125W, strain kgd1, active compounds read low 0.971 | locus YIR030C, strain dcg1, active compounds read low 0.98 | locus YJL092W, strain hpr5, active compounds read low 0.996 | locus YJL095W, strain BCK1 (second series), active compounds read low 0.993 | locus YJL095W, strain BCK1, active compounds read low 0.974 and 1.01 | locus YJL115W, strain asf1, active compounds read low 0.986 | locus YJL129C, strain trk1, active compounds read low 0.988 | locus YJL134W, strain LCB3, active compounds read low 0.984 | locus YJL154C, strain vps35, active compounds read low 1 | locus YJL164C, strain tpk1, active compounds read low 0.99 | locus YJL166W, strain qcr8, active compounds read low 0.983 | locus YJL168C, strain set2, active compounds read low 0.982 | locus YJL187C, strain SWE1 (second series), active compounds read low 0.983 | locus YJL187C, strain SWE1, active compounds read low 1.02 | locus YJR043C, strain POL32, active compounds read low 0.983 | locus YJR066W, strain TOR1, active compounds read low 0.953
